From PubChem BioAssay (NCATS)

Tests used:
[1] = qHTS profiling of the MIPE4 collection as inhibitors of Plasmodium falciparum (3D7) proliferation (AID 743344);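 also: scaled between DMSO vehicle wells and 0.29 µM artemisinin as full inhibition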; details: P. falciparum 3D7 in erythrocytes, SYBR Green DNA fluorescence, 72 h; at 28.5 µM
In short: (§1)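 Parasite DNA was quantified by SYBR Green I fluorescence (ex 485, em 535 nm) after overnight lysis in saponin/Triton buffer at room temperature. Cultures at 0.3% parasitemia and 2.5% hematocrit were first exposed to compound for 72 h at 37 C; signals were normalised to artemisinin (0.29 uM) and vehicle wells.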

[2] = qHTS profiling of the MIPE4 collection as inhibitors of Plasmodium falciparum (DD2) proliferation (AID 743345); details: P. falciparum Dd2 in erythrocytes, SYBR Green DNA, 72 h; at 28.5 µM unless noted
In short: as §1

[3] = qHTS profiling of the MIPE4 collection as inhibitors of Plasmodium falciparum (DD2) proliferation (Rep 2) (AID 743346); details: P. falciparum Dd2 in erythrocytes, SYBR Green DNA, 72 h; at 28.5 µM
In short: as §1

[4] = qHTS profiling of the MIPE4 collection as inhibitors of Plasmodium falciparum (HB3) proliferation (AID 743347);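 also: plate controls were DMSO vehicle wells for no effect and artemisinin wells for full effect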; details: P. falciparum HB3 in erythrocytes, SYBR Green DNA, 72 h; at 28.5 µM
In short: as §1

[5] = High-throughput drug toxicity screening in the BPDCN cell line Gen2.2 (AID 1224824); details: Gen2.2 BPDCN cells; at 45.8 µM (top of the series);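 also: cells exposed to compounds for 48 h before reading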
In short: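 CellTiter-Glo luminescence after 48 h compound exposure of Gen2.2 cells; percent activity set with DMSO as 100% and bortezomib (9.2 uM final) as 0%. Cells seeded at 500 per well, RPMI + 10% FBS, 37 °C.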

[6] = High-throughput drug toxicity screening in the BPDCN cell line Cal-1 (AID 1224825); details: Cal-1 BPDCN cell viability, qHTS; at 45.8 µM (top of the series)
In short: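 Viability of the BPDCN line Cal-1 is measured as ATP-based luminescence (CellTiter-Glo) following 48 h incubation with compounds. Percent activity uses DMSO-treated wells as 100% and 9.2 uM bortezomib as 0%.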

Compound | parasite growth, % of DMSO control [1] | parasite growth remaining, % of DMSO control (lower = more inhibition) [2] | parasite growth, % of control (lower = inhibition) [3] | growth, % of control [4] | cell viability, % of control (lower = more cytotoxic) [5] | viability (% of control) [6]
C=C[C@@H]1CN2CCC1C[C@H]2[C@H](O)c1ccnc2ccccc12 (stereo partly drawn) | 26.8% | 10.8% | 46.5% | 21.5% | 14.7% | 47.1%
NC1CC1c1ccccc1 (stereo not drawn) | 95.6% | 17.6% | 105% | 109% | 70.9% | 95.2%
O=c1[nH]c2ccccc2n1C1CCN(Cc2ccc(-c3[nH]c4cc5ncnc5cc4nc3-c3ccccc3)cc2)CC1 | 4.63% | 6.7% | 14.2% | 4.58% | 4.84% | 3.61%
C[C@]12Cc3cn[nH]c3C[C@@H]1CC[C@@H]1[C@H]2CC[C@@]2(C)[C@H]1CC[C@]2(C)O | 52.2% | 90% | 54.3% | 47.2% | 133% | 111%
O=C1C=CC[C@@H]2[C@H]3CCCN4CCC[C@@H](CN12)[C@@H]34 | 101% | 99.7% | 86.7% | 97.5% | 126% | 120%
N#C[C@H](O[C@@H]1O[C@H](CO[C@@H]2O[C@H](CO)[C@H](O)[C@H](O)[C@H]2O)[C@H](O)[C@H](O)[C@H]1O)c1ccccc1 | 61.2% | 17.6% | 37.7% | 60.6% | 180% | 52.5%
CC1=C(O)C(=O)C=C2C1=CC=C1[C@@]2(C)CC[C@@]2(C)[C@@H]3C[C@](C)(C(=O)O)CC[C@]3(C)CC[C@]12C | 8.49% | 7.57% | 16.2% | 8.31% | 12.3% | 7.21%
CCOP(=O)(OCC)C(C)NC(=O)N(CCCl)N=O (stereo not drawn) | 103% | 97.6% | 135% | 116% | 109% | 103%
CC[C@@H]1[C@@H](C)O[C@@](O)([C@@H](C)[C@H](O)[C@H](C)[C@H]2OC(=O)C=CC=C[C@@H](C)[C@@H]([C@@H](C)[C@@H](O)[C@H](C)[C@@]3(O)C[C@H](O[C@H]4C[C@H](O)[C@H](O)[C@H](C)O4)[C@H](CC)[C@@H](C)O3)OC(=O)C=CC=C[C@@H]2C)C[C@H]1O[C@H]1C[C@H](O)[C@H](O)[C@H](C)O1 | 49.6% | 6.07% | 25.8% | 47.6% | 11.5% | 3.46%
CC(=Cc1csc(C)n1)[C@@H]1C[C@H]2O[C@]2(C)CCC[C@H](C)[C@@H](O)[C@@H](C)C(=O)C(C)(C)[C@@H](O)CC(=O)O1 | 15.3% | 15.7% | 35.2% | 16.9% | 50.2% | 17%
C[C@@]12OC(=O)[C@]1([C@@H](O)[C@@H]1C=CCCC1)NC(=O)[C@H]2CCCl | 4.78% | 7.57% | 10.7% | 5.21% | 5.68% | 3.86%
O=S(=O)(F)Cc1ccccc1 | 95.8% | 95.2% | 85.6% | 94% | 76.9% | 97.3%
Cc1[nH]nc2ccc(-c3cncc(OC[C@@H](N)Cc4c[nH]c5ccccc45)c3)cc12 | 18.3% | 47.9% | 20.1% | 8.77% | 1.9% | 1.66%
COc1ccc2c(c1)[C@]13CCCCC1C(C2)N(C)CC3 (stereo partly drawn) | 92.5% | 85.3% | 52.9% | 323% | 61.8% | 93.4%
O=C(N[C@@H](COc1ccc2[nH]c(=O)[nH]c2c1)c1ccccc1)c1cccn(Cc2ccc(F)c(F)c2)c1=O | 50.5% | 85.6% | 75.9% | 63.1% | 46.5% | 36.8%
CC(=O)N(C)c1cccc(-c2ccnc3c(C(=O)c4cccs4)cnn23)c1 | 44.9% | 66.2% | 51.9% | 50.4% | 111% | 72.5%
CC(=O)OCC1=C(C(=O)O)N2C(=O)[C@@H](N)[C@@H]2SC1 | 90.9% | 97.8% | 77.5% | 97.3% | 68.5% | 15.5%
O=c1[nH]c2ccc(Cl)cc2c(N[C@@H]2CN3CCC2CC3)c1-c1nc2ccccc2[nH]1 | 5.05% | 5.74% | 8.84% | 2.7% | 2.72% | 2.3%
COc1ccc(N(C(=O)Oc2c(C)cccc2C)c2ccnc(Nc3ccc(N4CCN(C)CC4)cc3)n2)c(OC)c1 | 5.18% | 6.94% | 20.9% | 9.74% | 137% | 13.7%
Cc1ccccc1-n1c(Cn2ncc3c(N)ncnc32)nc2cccc(C)c2c1=O | 48.8% | 94.1% | 37% | 53.3% | 28.1% | 17.1%
O=C(N[C@H]1CN2CCC1CC2)c1ccc(Cl)cc1 | 89.4% | 82.1% | 31.9% | 71.8% | 126% | 106%
CC(C)N[C@@H]1CCn2c(=O)[nH]c3cccc(c32)[C@@H]1O | 93.3% | 104% | 118% | 101% | 22.6% | 7.1%
N=c1c2c(-c3ccccc3)c(-c3ccccc3)n(Cc3ccccc3)c2ncn1C1CCC(O)CC1 (stereo not drawn) | 10.7% | 9.02% | 12.7% | 9.68% | 130% | 11.7%
